SENP8 block-1 – SENP8 protease inhibition; Q96LD8; purified SENP8, Z-RLRGG-aminoluciferin cleavage, luminescence; inhibition, % at 10 µM; 1.2% of 330,000 active; AID 2540; in the data active = inhibition above about 50%
Target sequence (Q96LD8 whole entry, looked up): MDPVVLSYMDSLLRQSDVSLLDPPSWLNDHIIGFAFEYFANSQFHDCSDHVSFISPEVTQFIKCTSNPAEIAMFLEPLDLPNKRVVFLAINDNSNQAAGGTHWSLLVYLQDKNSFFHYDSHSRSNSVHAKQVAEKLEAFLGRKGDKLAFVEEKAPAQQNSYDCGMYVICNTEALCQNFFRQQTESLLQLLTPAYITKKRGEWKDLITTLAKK
SENP6 inh – SENP6 protease inhibition; Recombinant SENP6 catalytic domain, aminoluciferin luminescence; inhibition, % at 10 µM; 1.8% of 330,000 active; AID 2599;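 active = inhibition above about 50% at the single tested dose, limit read from the data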;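 note: plate controls were DMSO wells with enzyme for no effect and DMSO wells lacking enzyme for full effect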
SENP7 inh – inhibitors of human SENP7 protease; Q9BQF6; recombinant SENP7, Z-RLRGG-aminoluciferin luminescence, 40 min; inhibition, % at 5 µM; 1.5% of 330,000 active;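 active = inhibition above about 50% at the single test dose, limit read from the data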;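 note: plate controls were DMSO with enzyme for no effect and no enzyme buffer wells for full effect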
Target sequence (Q9BQF6 706-1050 limits assumed): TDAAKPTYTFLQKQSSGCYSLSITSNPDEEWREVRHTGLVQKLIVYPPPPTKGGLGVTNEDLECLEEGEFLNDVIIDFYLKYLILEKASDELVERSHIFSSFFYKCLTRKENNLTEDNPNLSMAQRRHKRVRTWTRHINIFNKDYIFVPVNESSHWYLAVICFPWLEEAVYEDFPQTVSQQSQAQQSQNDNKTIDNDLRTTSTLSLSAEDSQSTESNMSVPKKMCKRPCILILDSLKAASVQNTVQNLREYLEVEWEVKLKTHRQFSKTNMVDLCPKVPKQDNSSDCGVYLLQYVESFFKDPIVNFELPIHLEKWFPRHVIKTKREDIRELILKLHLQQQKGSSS
SENP8 block-2 – SENP8 (human) protease inhibition. Q96LD8. 0.64% of 360,000 active. recombinant SENP8, Nedd8 substrate fluorescence. AID 602440. inhibition, % at 20 µM; in the data active = inhibition mostly above about 40%, no sharp cut-off; inactive = mostly below about 27%
HSP90 refold inh – blocks HSP90-mediated luciferase refolding in reticulocyte lysate. inhibition, % at 5.6 µM. 0.91% of 290,000 active. AID 1789. Rabbit reticulocyte lysate, luciferase refolding luminescence, 3 h;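 active = inhibition above the screen-wide mean plus 3 SD, computed separately per campaign, cut at about 16% in these data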;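 note: 0% = DMSO wells and 100% = 60 µM geldanamycin wells; inhibitors lower the luminescence because luciferase stays unfolded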
SENP8 confirm – confirmation of human SENP8 protease inhibitors | shares compounds with SENP7 inh | Recombinant SENP8, Z-RLRGG-aminoluciferin luminescence, 60 min | inhibition, % at 12.5 µM | 40% of 6,200 active | AID 488912;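 active = mean inhibition across replicates above about 50%, limit read from the data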
SENP6 confirm – confirmation of human SENP6 protease inhibitors | recombinant SENP6, Z-RLRGG-aminoluciferin luminescence | shares compounds with SENP7 inh | inhibition, % at 12.5 µM | 58% of 6,200 active | AID 488915
SENP7 conf – human SENP7 inhibition, confirmed | shares compounds with SENP7 inh | recombinant SENP7, Z-RLRGG-aminoluciferin luminescence, 40 min | inhibition, % at 12.5 µM | 69% of 6,200 active
Casp3 SENP sel – selectivity test for SENP inhibitors: human caspase-3 inhibition | 60% of 6,200 active | shares compounds with SENP7 inh | AID 488918 | purified caspase-3, Z-DEVD-aminoluciferin luminescence, 60 min | inhibition, % at 12.5 µM;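 active = mean inhibition above about 50%, limit read from the data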;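 note: plate controls were enzyme with DMSO for no effect and wells without caspase-3 for full effect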
Luc interf – interferes with luciferase luminescence in SENP counter-screen; 39% of 6,200 active; inhibition, % at 12.5 µM; AID 488919; shares compounds with SENP7 inh; Pre-incubated SENP8/Z-RLRGG-aminoluciferin, luciferase luminescence interference;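 active = mean inhibition above about 50% when retested at one dose, limit read from the data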;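 note: plate controls were DMSO wells with completed reaction for no effect and substrate without enzyme for full effect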
* hit, by the source's call; ! = a repeat was not active. Sampled rows, rich in hits. Any-hit rate of the full collection: about 2.7%.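 Rule for the calls, unless noted: active = mean inhibition above about 50% in the one-dose retest (limit read from the data); inactive = the rest.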

Screening CC(C)CCNC(=O)CSc1nc2ccccc2s1 returned SENP8 block-1 2, SENP6 inh -7, SENP7 inh 5, SENP8 block-2 3 and HSP90 refold inh -3.
For Cc1ccc(NC(=S)Nc2cccc3cnccc23)c(C)c1 the results were SENP8 block-1 87*, SENP6 inh 95*, SENP7 inh 77*, SENP8 block-2 -70, HSP90 refold inh 2, SENP8 confirm 7, SENP6 confirm 9, SENP7 conf -8, Casp3 SENP sel 2 and Luc interf -1.
`CCOCC(=O)Nc1nc(C)cc(C)n1` gave SENP8 block-1 8, SENP6 inh 3, SENP7 inh -8, SENP8 block-2 15 and HSP90 refold inh -3.
For Cc1ccc(S(=O)(=O)N(C)C)cc1-n1c(SCC(=O)Nc2ccccc2)nc2ccccc2c1=O the results were SENP8 block-1 1, SENP6 inh 50*, SENP7 inh 8, SENP8 block-2 3, HSP90 refold inh 8, SENP8 confirm 0, SENP6 confirm -5, SENP7 conf -7, Casp3 SENP sel -2 and Luc interf -5.
Screening Cc1c(N2C(=O)/C(=C3/C(=O)N(C)c4ccccc43)SC2=S)c(=O)n(-c2ccccc2)n1C returned SENP8 block-1 3, SENP6 inh 11, SENP7 inh -7, SENP8 block-2 14 and HSP90 refold inh -1.
For CCCCCc1ccc(-c2ccc(OC)cc2)nc1 the results were SENP8 block-1 27, SENP6 inh 52*, SENP7 inh 39, SENP8 block-2 12, HSP90 refold inh -5, SENP8 confirm 25, SENP6 confirm 32, SENP7 conf 64*, Casp3 SENP sel 34 and Luc interf 32.
For O=C(NCCO)c1ccc2c3n(nc2c1)-c1ccccc1CO3 the results were SENP8 block-1 24, SENP6 inh 21, SENP7 inh 9 and SENP8 block-2 -202.
`Oc1ccc2ccccc2c1N=Nc1ccc(F)cc1` gave SENP8 block-1 -7, SENP6 inh 6, SENP7 inh 7, SENP8 block-2 36 and HSP90 refold inh 5.
`Cc1cc(C(=O)N/N=C/c2ccc3c(c2)OCO3)c(C)o1` gave SENP8 block-1 70*, SENP6 inh 74*, SENP7 inh 77*, SENP8 block-2 -15, HSP90 refold inh 2, SENP8 confirm 86*, SENP6 confirm 84*, SENP7 conf 97*, Casp3 SENP sel 93* and Luc interf 58*.
`CCN(CC)c1ccc(NC(=O)COC(=O)c2cccs2)cc1` gave SENP8 block-1 23, SENP6 inh 53*, SENP7 inh 56*, SENP8 block-2 6, HSP90 refold inh 1, SENP8 confirm 29, SENP6 confirm 26, SENP7 conf 62*, Casp3 SENP sel 47 and Luc interf 3.
`COc1ccccc1NC(=O)/C=C/c1ccc2c(c1)OCO2` gave SENP8 block-1 65*, SENP6 inh 73*, SENP7 inh 68*, SENP8 block-2 2, HSP90 refold inh 3, SENP8 confirm 78*, SENP6 confirm 75*, SENP7 conf 93*, Casp3 SENP sel 73* and Luc interf 36.
`CCOc1ccc(N2C(=O)CC(N3CCC(NC(=O)Nc4ccccc4)CC3)C2=O)cc1` (stereo not drawn) gave SENP8 block-1 -2, SENP6 inh -29, SENP7 inh -7, SENP8 block-2 22 and HSP90 refold inh 0.
For O=c1oc(C2(O)CCCCC2)cc2ccc(-c3ccc4[nH]ccc4c3)cc12 the results were SENP8 block-1 10, SENP6 inh 12, SENP7 inh 53*, SENP8 block-2 -360, SENP8 confirm -12, SENP6 confirm -4, SENP7 conf -5, Casp3 SENP sel 5 and Luc interf 1.
For Cc1cc(/C=N/NC(=O)c2ccc(CN3CCOCC3)cc2)c(C)n1-c1ccccc1 the results were SENP8 block-1 -3, SENP6 inh -22, SENP7 inh 2, SENP8 block-2 -54 and HSP90 refold inh 4.
For O=C(Nc1nccs1)c1ccc2ccccc2c1 the results were SENP8 block-1 69*, SENP6 inh 73*, SENP7 inh 72*, SENP8 block-2 -1, HSP90 refold inh 4, SENP8 confirm 81*, SENP6 confirm 80*, SENP7 conf 93*, Casp3 SENP sel 71* and Luc interf 80*.
Cc1cccc(C(=O)Oc2ccc(/C=N/O)cc2)c1 was read as SENP8 block-1 69*, SENP6 inh 76*, SENP7 inh 3, SENP8 block-2 5, HSP90 refold inh 1, SENP8 confirm 77*, SENP6 confirm 73*, SENP7 conf 89*, Casp3 SENP sel 74* and Luc interf 73*.
Screening CC(C)C[C@H](N)C(=O)N1CCC(C(=O)N[C@H](C(=O)NCc2ccc(F)cc2)C(C)C)CC1 returned SENP8 block-1 -5, SENP6 inh -17, SENP7 inh -8, SENP8 block-2 8 and HSP90 refold inh 3.
`COc1cc([N+](=O)[O-])ccc1N/C=C/C(=O)c1cccs1` gave SENP8 block-1 53*, SENP6 inh 87*, SENP7 inh 97*, SENP8 block-2 -34, HSP90 refold inh 14, SENP8 confirm 33, SENP6 confirm 55*, SENP7 conf 48, Casp3 SENP sel 48 and Luc interf 24.
For O=C(Nc1cccc2ccccc12)c1cccc(F)c1 the results were SENP8 block-1 -7, SENP6 inh 0, SENP7 inh -4, SENP8 block-2 5 and HSP90 refold inh 3.
`O=C(c1cc(-c2cccc(O)c2)on1)N1CCCCC1` gave SENP8 block-1 61*, SENP6 inh -8, SENP7 inh 68*, SENP8 block-2 4, HSP90 refold inh 12, SENP8 confirm 7, SENP6 confirm 67*, SENP7 conf 91*, Casp3 SENP sel 78* and Luc interf 73*.
`CCN(CC)c1ccc(NC(=O)c2cnccn2)cc1S(=O)(=O)Nc1ccc(OC)cc1` gave SENP8 block-1 -7, SENP6 inh -19, SENP7 inh -9, SENP8 block-2 19 and HSP90 refold inh 3.

Screening results as filed in PubChem.
